# According to the supplement of paper PMC10105736:
# A number with no mark means an inactive call.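 Rule for the calls: active = MAPPIT score above the 99th percentile of random reference set scores in the same batch; inactive = at or below it.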
# B1: Mst84Db (protein)
# chain: MCCGPLGFCGPCSPCGGPCGPCGPCGPCGSCCSPCGSCCAPCGPCGPCGPCCGGCGPCGPCGPCCGPCRPYCGC
# B2: Paris (protein)
# chain: MAEICRVCMDISGKLVNIFDARRRTRVSIAEMIAQCTGFEVKRGDLFSEMICPQCYEDVKSAYGIRQTCEESHQFYCRVRDEGIEDALCALLEEEDWEISEDEDARIDSASAADDDGKSDSKKVAFECRECHKKYQRKGTFLRHMRTHMDGQSFPCPYCKRNFRLRVTLKAHMKTHNAAKPYECSHCAKTFAQQSTLQSHERTHTGERPFKCSQCSKTFIKSSDLRRHIRTHGSERPFKCSKCTKTFTRKFHLDNHFRSHTGERPFKCSHCPKAFAMKQHLKQHSRLHLPDRPFRCSHCPKTFRLSSTLKEHKLVHNAERTFKCPHCASFYKQRKTLARHILEIHK
# B3: RhoGAP92B (protein)
# chain: MKRQFAKIKIAAENLSRSSKSDSKDSELEAIERQVDRYRDTIEKIVRKLPALSGGGGSGSGSSEEQDKRTKKNSHYKIAQALDESAKELPKDMPLQKVLANCGELEKTMAECIIESELETEAKVVRRLKNILDKEIQEISTLKRNVSRTLQEYTSLKRSHEAAIRLEEPAAKVNHIKSQQEECELKLEKERDAWAAQMLELIAKEDEIVSCIRDYVLNQRNYHERALQHVNASLARIQDTIQGTEKSRFGTSLKEHLTSTNREISYIVELCCCCLLEHGLEEEGLLRVGCASTKLRRMKHALEAQHVKTPLPLDYQDPHVIGSILKLYLRELPEPLLTYNLYKDFIRIAERHSEAERKTEIKAILTKLPKENYANLRYLTRFLSIVQQRSALNKMSSQNLAIVMSPNMLWPRIDKSSNAPADYIGQVNSSSAANIIVELLISQWDYFFIGEVEFYLTLQKQKLFVEGKSKSNSSNENLDRNDSEVMESPRYGTLRRQKANAPSPPTTNGNGIIMTTSQTSHRPHAKELFPQQTPEKQEKPAKPPLPNLPQFQSPAASQPTQTQLEPLPPPPVTPAKPVPMTRTQFFGLDNLPSPTADRKSTDSIGSFKLKPDVPQKPLLPKRPTVLGVGVPKADGKSDDEGGTTPTQATIDNGNGSVRFKTEHFLDKLRQENGETNGTREVSSTTKENNHNHDPPATAADQNQQQAQPQVTTPISPNSFQTPKRPTVPAPPPPTNWKSSD
# B4: Pka-R1 (protein)
# chain: MSYMMAKTLEEQSLRECEHYIQTHGIQRVLKDCIVQLCVCRPENPVQFLRQYFQKLEREQVKLDASRQVISPDDCEDLSPMPQTAAPPVRRRGGISAEPVTEEDATNYVKKVVPKDYKTMNALSKAIAKNVLFAHLDESERSDIFDAMFPVNHIAGENIIQQGDEGDNFYVIDVGEVDVFVNSELVTTISEGGSFGELALIYGTPRAATVRAKTDVKLWGIDRDSYRRILMGSTIRKRKMYEEFLSRVSILESLDKWERLTVADSLETCSFDDGETIVKQGAAGDDFYIILEGCAVVLQQRSEGEDPAEVGRLGSSDYFGEIALLLDRPRAATVVARGPLKCVKLDRARFERVLGPCADILKRNITQYNSFVSLSV
# B5: TfIIA-L (protein)
# chain: MALCQTSVLKVYHAVIEDVITNVRDAFLDEGVDEQVLQEMKQVWRNKLLASKAVELSPDSGDGSHPPPIVANNPKSHKAANAKAKKAAAATAVTSHQHIGGNSSMSSLVGLKSSAGMAAGSGIRNGLVPIKQEVNSQNPPPLHPTSAASMMQKQQQAASSGQGSIPIVATLDPNRIMPVNITLPSPAGSASSESRVLTIQVPASALQENQLTQILTAHLISSIMSLPTTLASSVLQQHVNAALSSANHQKTLAAAKQLDGALDSSDEDESEESDDNIDNDDDDDLDKDDDEDAEHEDAAEEEPLNSEDDVTDEDSAEMFDTDNVIVCQYDKITRSRNKWKFYLKDGIMNMRGKDYVFQKSNGDAEW
# B6: Tm2 (protein)
# chain: MDAIKKKMQAMKLEKDNAIDKADTCENQAKDANSRADKLNEEVRDLEKKFVQVEIDLVTAKEQLEKANTELEEKEKLLTATESEVATQNRKVQQIEEDLEKSEERSTTAQQKLLEATQSADENNRMCKVLENRSQQDEERMDQLTNQLKEARMLAEDADTKSDEVSRKLAFVEDELEVAEDRVRSGESKIMELEEELKVVGNSLKSLEVSEEKANQRVEEFKREMKTLSIKLKEAEQRAEHAEKQVKRLQKEVDRLEDRLFNEKEKYKAICDDLDQTFAELTGY
# What was measured:
# Assay in all cases: MAPPIT interaction score (arbitrary units); higher = stronger binary interaction signal, active = hit call of the paper
# CG43325 = conditions: MAPPIT configuration: N-C; pair source set: screen_4
# caup = conditions: MAPPIT configuration: N-N; pair source set: screen_1
# CG4360 = conditions: MAPPIT configuration: N-N; pair source set: Curagen_low_conf
# CG44837 = conditions: MAPPIT configuration: N-N; pair source set: Curagen_low_conf
# CG4511 = conditions: MAPPIT configuration: N-C; pair source set: screen_3
# CG4617 = conditions: MAPPIT configuration: N-N; pair source set: Curagen_high_conf
# CG46280 = conditions: MAPPIT configuration: N-C; pair source set: screen_4
# 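Note: HEK293T cells with Epo stimulation, STAT-responsive firefly luciferase reporter, fold induction versus unstimulated cells divided by the larger fold induction of two negative controls lacking either bait or prey.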
binder,measurement,setting,value
B1,MAPPIT interaction score,CG43325,1.12
same,MAPPIT interaction score,caup,0.0255
B2,MAPPIT interaction score,CG4360,0.0302
B3,MAPPIT interaction score,CG44837,-0.0901
B4,MAPPIT interaction score,CG4511,5.21 (active)
B5,MAPPIT interaction score,CG4617,-0.0193
B6,MAPPIT interaction score,CG46280,1.5
